We go through ten molecules from PubChem BioAssay (EPA / NIEHS).

The nature of assay [1]: ATG_GRE_CIS: Attagene CIS-FACTORIAL HepG2 Assay for human Glucocorticoid Response Elements (GRE) (AID 2282947; active means hit-call score of the fitted dose curve at least 0.9, where 1 is the maximum; inactive means score below 0.9). The settings on record: HepG2 GRE cis-reporter, Attagene multiplex mRNA; actives raise or lower the signal. A digest of the protocol: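 Fluorescence intensity of reporter-specific cDNA fragments, separated by capillary electrophoresis, provides the signal. Constructs carry cis-regulating promoters in transiently transfected HepG2 liver cells; 24 h incubation; fitting is bidirectional against DMSO.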

A short description of assay [2]: ATG_PBREM_CIS: Attagene CIS-FACTORIAL HepG2 Assay for human Phenobarbital-responsive Enhancer Module (PBREM) (AID 2282955; active means hit-call score of the fitted dose curve at least 0.9, where 1 is the maximum; inactive means score below 0.9). The conditions noted are these: HepG2 PBREM cis-reporter, Attagene multiplexed transcription; actives raise or lower the signal. The procedure, abridged:
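Reporter mRNA read by RT-PCR, 6-FAM primer extension, HpaI digestion and capillary electrophoresis. Transfected HepG2 cells, 24 h compound exposure. Gain or loss of signal fitted bidirectionally relative to DMSO baseline.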

Assay [3] is described as follows: ATG_RORE_CIS: Attagene CIS-FACTORIAL HepG2 Assay for human RAR-related Orphan Receptor Element (RORE) (AID 2282959; active means hit-call score of the fitted dose curve at least 0.9, where 1 is the maximum; inactive means score below 0.9). The conditions noted are these: HepG2 Attagene cis-factorial RORE reporter, mRNA; actives raise or lower the signal. The procedure, abridged:
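Readout: fluorescent reporter mRNA by RT-PCR plus capillary electrophoresis, 24 h after dosing transfected HepG2 cells. Endogenous transcription factor activity on a cis promoter element is measured. Gain or loss of signal fitted against DMSO.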

The target of assay [4] is Transcription factor Sp1 (Homo sapiens) (UniProt P08047). In words: ATG_Sp1_CIS: Attagene CIS-FACTORIAL HepG2 Assay for human Specificity Protein 1 (Sp1) (AID 2282961; active means hit-call score of the fitted dose curve at least 0.9, where 1 is the maximum; inactive means score below 0.9). The settings on record: HepG2 Sp1 cis-reporter transcription, actives raise or lower the signal. A digest of the protocol: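 Read-out: fluorescence of 6-FAM-labeled, HpaI-digested RT-PCR products separated by capillary electrophoresis. HepG2 cells carried transfected cis-element reporter units and were exposed to chemicals for 24 h; gain or loss of signal fitted relative to DMSO.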

For assay [5], the target named is Signal transducer and activator of transcription 3 (Homo sapiens) (UniProt P40763). Briefly: ATG_STAT3_CIS: Attagene CIS-FACTORIAL HepG2 Assay for human Signal Transducer and Activator of Transcription 3 (STAT3) (AID 2282963; active means hit-call score of the fitted dose curve at least 0.9, where 1 is the maximum; inactive means score below 0.9). The settings on record: HepG2, Attagene cis-factorial STAT3 reporter transcription; actives raise or lower the signal. A digest of the protocol: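 Fluorescence intensity of 6-FAM-labelled reporter fragments, separated by capillary electrophoresis after RT-PCR, gave the signal. Cells were HepG2 transfected with cis-element reporter units and treated 24 h; fitting was bidirectional relative to DMSO.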

Assay [6] has as its target Hepatocyte nuclear factor 4-alpha (Homo sapiens) (UniProt P41235). In words: ATG_HNF4a_TRANS: Attagene TRANS-FACTORIAL HepG2 Assay for human Hepatocyte Nuclear Factor 4 alpha (HNF4a) (AID 2282982). The conditions noted are these: HepG2 HNF4a transactivation reporter, mRNA readout. The procedure, abridged:
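Endpoint reflects transcriptional activation of a GAL4-UAS reporter by an HNF4a-GAL4 chimera in transfected HepG2 cells, 24 h post-dosing. Fluorescence from RT-PCR products separated by capillary electrophoresis; DMSO baseline.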

The nature of assay [7]: ATG_M_32_TRANS: Attagene TRANS-FACTORIAL HepG2 Assay for M32 Transcription Factor (Internal Marker) (AID 2282984).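 Further: transcript level of a background control reporter unit measured by RT-PCR and capillary electrophoresis.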 The conditions noted are these: HepG2 Attagene TRANS M32 internal marker reporter. A digest of the protocol:
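Internal-marker readout from a multiplexed transcription reporter panel. HepG2 cells were transfected with GAL4-UAS reporter units, treated 24 hours, and reporter transcript levels determined by fluorescence after RT-PCR and capillary separation.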

Assay [8] has as its target Transcriptional activator Myb (Homo sapiens) (UniProt P10242). Briefly: ATG_Myb_CIS: Attagene CIS-FACTORIAL HepG2 Assay for human Myeloblastosis (Myb) Proto-Oncogene Transcription Factor (AID 2282986; active means hit-call score of the fitted dose curve at least 0.9, where 1 is the maximum; inactive means score below 0.9). The settings on record: HepG2 Attagene CIS-FACTORIAL Myb reporter transcription; actives raise or lower the signal. A digest of the protocol: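 HepG2, transient MRTU transfection (cis-element promoters, endogenous TF activity), 24 h compound exposure. Readout: reporter mRNA via RT-PCR, 6-FAM labeling, HpaI digest, capillary electrophoresis. Gain/loss fit vs DMSO.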

Assay [9] deals with Peroxisome proliferator-activated receptor gamma (Homo sapiens) (UniProt P37231). Briefly: ATG_PPARg_TRANS: Attagene TRANS-FACTORIAL HepG2 Assay for human Peroxisome Proliferator-activated Receptor-gamma (PPARg) (AID 2283007). The procedure, abridged:
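Read-out: reporter mRNA induction, detected by fluorescence after RT-PCR and capillary electrophoresis. Transiently transfected human HepG2 liver cells carrying a chimeric NR-Gal4 construct were dosed for 24 h; activity was fitted upward relative to DMSO.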

Assay [10] concerns the target human Retinoid X Receptor beta (RXRb), RXRB (gene 6257) (UniProt P28702). In words: ATG_RXRb_TRANS: Attagene TRANS-FACTORIAL HepG2 Assay for human Retinoid X Receptor beta (RXRb) (AID 2283013). The procedure, abridged:
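Readout is reporter transcript induction after 24 h dosing. It is measured by RT-PCR of total RNA followed by fluorescent capillary electrophoresis. HepG2 liver cells carry transfected multiple reporter units driven by an exogenous RXRb-Gal4 fusion; activity is relative to DMSO.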

The nature of assay [11]: TOX21_p53_BLA_p2_viability: Viability Assessment in the Tox21 HCT-116 p53 Agonism Beta-lactamase Assay, Phase 2 (AID 2283591).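 Further: compound exposure lasted 16 h at 37 °C; actives lower the ATP signal meaning cytotoxicity.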 The procedure, abridged: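 HCT116 p53-bla cells, 4000/well, dosed after 5 h plating (217-fold dilution of DMSO stocks) and incubated 16 h at 37C. Viability taken as cellular ATP by CellTiter-Glo luminescence after 30 min RT; signal loss marks cytotoxicity.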

In assay [12] the target is Cellular tumor antigen p53 (Homo sapiens) (UniProt P04637). Briefly: TOX21_p53_BLA_p2_ratio: Tox21 HCT-116 p53 Agonism Beta-lactamase Assay, Ratio, Phase 2 (AID 2283592). The procedure, abridged:
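Plated HCT116 p53-bla cells (4000/well) received compound after 5 h, then 16 h at 37C/5% CO2. CCF4-AM added, 2 h RT. Ratio of 460 to 530 nm emission taken as the p53 reporter signal.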

Assay [13] has the same target. Briefly: TOX21_p53_BLA_p3_ratio: Tox21 HCT-116 p53 Agonism Beta-lactamase Assay, Ratio, Phase 3 (AID 2283596). A digest of the protocol:
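Cells were seeded at 4000/well, rested 5 h at 37C, then dosed with DMSO compound solutions (217-fold dilution) for 16 h. CCF4-AM substrate was loaded for 2 h at room temperature, and the 460/530 nm emission ratio was fitted for gain of signal versus DMSO.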

Assay [14] has the same target. In words: TOX21_p53_BLA_p4_ratio: Tox21 HCT-116 p53 Agonism Beta-lactamase Assay, Ratio, Phase 4 (AID 2283601). A digest of the protocol: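 HCT-116 p53 beta-lactamase reporter cells (4000/well) preincubated 5 h, then compound (217-fold dilution of DMSO stock) for 16 h at 37C. CCF4-AM substrate added 2 h at room temperature; 460/530 nm emission ratio fitted upward versus DMSO.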

Assay [15] in a line: ACEA_ER_AUC_viability: ACEA Biosciences xCELLigence Real-Time Cell Analysis on Estrogen Receptor Agonism for Viability (AID 2283782).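 Further: hit means loss of impedance signal meaning reduced cell growth or viability.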 The procedure, abridged:
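Read-out: real-time electrical impedance (RT-CES) area under curve, loss of signal taken as reduced viability, normalized to DMSO baseline. T-47D cells, charcoal-stripped serum medium, compounds up to 100 uM final, continuous exposure, 80 h.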

Assay [16] can be described thus: ATG_M_06_TRANS: Attagene TRANS-FACTORIAL HepG2 Assay for M06 Transcription Factor (Internal Marker) (AID 2282983). The conditions noted are these: HepG2 Attagene TRANS M06 internal marker reporter. The procedure, abridged: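 Background control endpoint: reporter mRNA from transiently transfected HepG2 after 24 h dosing, detected by RT-PCR with capillary electrophoresis fluorescence. Analysed for gain versus DMSO.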

Assay [17] is described as follows: ATG_NFI_CIS: Attagene CIS-FACTORIAL HepG2 Assay for human Nuclear Factor I (NFI) (AID 2282989; active means hit-call score of the fitted dose curve at least 0.9, where 1 is the maximum; inactive means score below 0.9). The conditions noted are these: HepG2 cis-regulatory reporter, NFI response element transcription; actives raise or lower the signal. The procedure, abridged:
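Multiplexed cis-reporter system in human HepG2 cells reports native TF activity as reporter mRNA induction 24 h post-dose. Fragments labelled with 6-FAM, HpaI-digested and resolved by capillary electrophoresis; activity fitted both directions versus DMSO.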

Assay [18] can be described thus: TOX21_p53_BLA_p4_viability: Viability Assessment in the Tox21 HCT-116 p53 Agonism Beta-lactamase Assay, Phase 4 (AID 2283597).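 Further: hits lower the luminescence signal meaning cytotoxicity.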 The procedure, abridged: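 Readout: ATP luminescence (CellTiter-Glo), measured 30 min after reagent addition at RT. The reagent followed a 2 h CCF4-AM incubation, and the cells had been exposed to compound for 16 h at 37C.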
The target in assay [19] is Cellular tumor antigen p53 (Homo sapiens) (UniProt P04637). Briefly: TOX21_p53_BLA_p5_ratio: Tox21 HCT-116 p53 Agonism Beta-lactamase Assay, Ratio, Phase 5 (AID 2283599). The procedure, abridged: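 HCT-116 p53-bla cells (4000/well) plated 5 h, dosed with compound (217-fold DMSO dilution) for 16 h at 37 C; CCF4-AM substrate 2 h at room temperature. Activity is the 460/530 nm emission ratio (405 nm excitation), fitted in gain-of-signal direction versus DMSO.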

A short description of assay [20]: TOX21_p53_BLA_p5_viability: Viability Assessment in the Tox21 HCT-116 p53 Agonism Beta-lactamase Assay, Phase 5 (AID 2283600). A digest of the protocol:
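Workflow: seed 4000 cells per well, wait 5 h, add compounds (DMSO, 217-fold dilution), incubate 16 h, load CCF4-AM 2 h, add CellTiter-Glo, read luminescence after 30 min.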

For orientation: AC50 means the concentration giving half of the maximal activity seen.

Structures are written as SMILES. Results filed as inconclusive are left out. The source made the active and inactive calls. How the source made its calls, unless noted: active means hit-call score of the fitted dose curve at least 0.9, where 1 is the maximum; inconclusive means response in the unintended direction; inactive means score below 0.9.

Chain of Transcription factor Sp1 (Homo sapiens) (P08047 whole entry, looked up): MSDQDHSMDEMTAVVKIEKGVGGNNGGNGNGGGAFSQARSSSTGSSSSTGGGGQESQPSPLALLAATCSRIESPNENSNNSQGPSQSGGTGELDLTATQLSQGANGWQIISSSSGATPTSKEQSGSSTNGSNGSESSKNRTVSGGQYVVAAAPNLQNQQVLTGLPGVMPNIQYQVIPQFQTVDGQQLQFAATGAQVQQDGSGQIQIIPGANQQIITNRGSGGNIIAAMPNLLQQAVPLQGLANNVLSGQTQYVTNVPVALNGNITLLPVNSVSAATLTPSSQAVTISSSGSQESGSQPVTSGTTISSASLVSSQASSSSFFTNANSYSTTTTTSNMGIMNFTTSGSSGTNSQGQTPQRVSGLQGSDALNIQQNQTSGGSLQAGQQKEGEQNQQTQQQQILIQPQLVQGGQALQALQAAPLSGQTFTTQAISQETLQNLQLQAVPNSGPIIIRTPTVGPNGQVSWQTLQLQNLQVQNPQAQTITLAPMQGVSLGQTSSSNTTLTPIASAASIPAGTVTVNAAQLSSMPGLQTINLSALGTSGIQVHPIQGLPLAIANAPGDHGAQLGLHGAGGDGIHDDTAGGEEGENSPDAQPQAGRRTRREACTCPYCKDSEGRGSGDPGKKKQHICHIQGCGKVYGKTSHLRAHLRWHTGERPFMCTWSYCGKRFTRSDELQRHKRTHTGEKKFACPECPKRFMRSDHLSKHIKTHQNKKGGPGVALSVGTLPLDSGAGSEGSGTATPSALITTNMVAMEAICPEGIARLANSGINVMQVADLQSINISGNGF
Chain of Hepatocyte nuclear factor 4-alpha (Homo sapiens) (P41235 whole entry, looked up, the tested form may be a part): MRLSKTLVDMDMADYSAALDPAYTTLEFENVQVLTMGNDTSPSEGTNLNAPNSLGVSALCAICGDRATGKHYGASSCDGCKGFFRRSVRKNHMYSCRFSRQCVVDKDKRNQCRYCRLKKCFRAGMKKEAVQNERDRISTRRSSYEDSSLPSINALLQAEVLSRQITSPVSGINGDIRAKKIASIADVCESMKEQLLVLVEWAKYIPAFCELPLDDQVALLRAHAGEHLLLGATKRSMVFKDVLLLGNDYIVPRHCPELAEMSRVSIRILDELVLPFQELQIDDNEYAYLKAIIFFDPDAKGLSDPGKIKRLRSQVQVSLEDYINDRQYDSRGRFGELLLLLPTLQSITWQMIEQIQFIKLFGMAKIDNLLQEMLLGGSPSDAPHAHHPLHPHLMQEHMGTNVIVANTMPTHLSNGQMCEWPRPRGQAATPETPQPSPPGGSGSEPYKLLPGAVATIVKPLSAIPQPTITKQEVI
Chain of Signal transducer and activator of transcription 3 (Homo sapiens) (P40763 whole entry, looked up, the tested form may be a part): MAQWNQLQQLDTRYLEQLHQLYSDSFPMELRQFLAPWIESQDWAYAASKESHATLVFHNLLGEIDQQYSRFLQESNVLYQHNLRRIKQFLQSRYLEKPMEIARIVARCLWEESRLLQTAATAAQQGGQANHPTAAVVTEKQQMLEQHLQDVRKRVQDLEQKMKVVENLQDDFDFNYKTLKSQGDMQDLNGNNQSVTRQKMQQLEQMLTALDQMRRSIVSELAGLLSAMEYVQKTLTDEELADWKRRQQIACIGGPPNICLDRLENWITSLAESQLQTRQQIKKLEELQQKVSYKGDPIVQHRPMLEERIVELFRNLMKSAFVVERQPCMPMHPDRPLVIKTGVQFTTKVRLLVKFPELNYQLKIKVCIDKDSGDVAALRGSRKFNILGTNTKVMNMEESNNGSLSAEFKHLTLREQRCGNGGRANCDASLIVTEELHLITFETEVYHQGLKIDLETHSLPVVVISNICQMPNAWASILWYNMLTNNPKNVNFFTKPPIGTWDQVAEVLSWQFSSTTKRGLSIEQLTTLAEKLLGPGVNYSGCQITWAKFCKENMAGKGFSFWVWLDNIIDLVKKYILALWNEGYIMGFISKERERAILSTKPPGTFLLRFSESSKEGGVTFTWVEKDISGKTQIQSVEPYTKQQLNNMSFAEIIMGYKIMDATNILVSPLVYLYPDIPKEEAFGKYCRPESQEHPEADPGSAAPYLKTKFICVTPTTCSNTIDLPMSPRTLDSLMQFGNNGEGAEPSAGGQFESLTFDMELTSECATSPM
Chain of Transcriptional activator Myb (Homo sapiens) (P10242 whole entry, looked up): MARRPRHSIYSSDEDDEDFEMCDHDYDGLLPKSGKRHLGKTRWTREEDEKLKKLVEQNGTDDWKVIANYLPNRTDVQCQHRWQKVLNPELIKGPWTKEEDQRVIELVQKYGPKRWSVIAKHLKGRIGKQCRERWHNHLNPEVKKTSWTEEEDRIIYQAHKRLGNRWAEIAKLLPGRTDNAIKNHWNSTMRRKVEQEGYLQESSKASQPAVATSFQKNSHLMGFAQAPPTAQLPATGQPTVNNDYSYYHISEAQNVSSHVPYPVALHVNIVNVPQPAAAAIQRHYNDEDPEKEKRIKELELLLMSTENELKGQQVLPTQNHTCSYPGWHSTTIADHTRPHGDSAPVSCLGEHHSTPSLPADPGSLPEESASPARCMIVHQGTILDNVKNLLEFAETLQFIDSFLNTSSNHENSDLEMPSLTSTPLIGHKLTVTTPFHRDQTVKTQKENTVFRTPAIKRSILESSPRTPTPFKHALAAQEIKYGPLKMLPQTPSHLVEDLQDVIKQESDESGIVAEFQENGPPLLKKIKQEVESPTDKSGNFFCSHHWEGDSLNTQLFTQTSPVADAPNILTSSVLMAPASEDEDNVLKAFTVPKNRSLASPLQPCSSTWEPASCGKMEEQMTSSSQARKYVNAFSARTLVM
Chain of human Retinoid X Receptor beta (RXRb), RXRB (gene 6257) (P28702 whole entry, looked up, the tested form may be a part): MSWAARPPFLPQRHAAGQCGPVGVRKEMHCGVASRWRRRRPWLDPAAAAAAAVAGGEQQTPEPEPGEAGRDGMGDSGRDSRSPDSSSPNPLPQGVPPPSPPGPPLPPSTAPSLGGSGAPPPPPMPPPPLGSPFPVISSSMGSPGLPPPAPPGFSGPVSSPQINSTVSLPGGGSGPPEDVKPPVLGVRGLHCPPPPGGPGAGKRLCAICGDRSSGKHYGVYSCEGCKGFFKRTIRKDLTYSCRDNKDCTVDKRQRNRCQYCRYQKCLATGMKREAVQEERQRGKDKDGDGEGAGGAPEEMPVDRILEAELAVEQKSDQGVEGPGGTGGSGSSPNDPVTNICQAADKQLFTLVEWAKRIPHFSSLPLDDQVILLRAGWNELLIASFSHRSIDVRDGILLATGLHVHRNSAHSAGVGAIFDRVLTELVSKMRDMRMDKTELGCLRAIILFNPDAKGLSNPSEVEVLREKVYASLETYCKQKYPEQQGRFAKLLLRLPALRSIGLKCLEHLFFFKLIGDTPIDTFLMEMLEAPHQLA
Chain of Peroxisome proliferator-activated receptor gamma (Homo sapiens) (P37231 whole entry, looked up, the tested form may be a part): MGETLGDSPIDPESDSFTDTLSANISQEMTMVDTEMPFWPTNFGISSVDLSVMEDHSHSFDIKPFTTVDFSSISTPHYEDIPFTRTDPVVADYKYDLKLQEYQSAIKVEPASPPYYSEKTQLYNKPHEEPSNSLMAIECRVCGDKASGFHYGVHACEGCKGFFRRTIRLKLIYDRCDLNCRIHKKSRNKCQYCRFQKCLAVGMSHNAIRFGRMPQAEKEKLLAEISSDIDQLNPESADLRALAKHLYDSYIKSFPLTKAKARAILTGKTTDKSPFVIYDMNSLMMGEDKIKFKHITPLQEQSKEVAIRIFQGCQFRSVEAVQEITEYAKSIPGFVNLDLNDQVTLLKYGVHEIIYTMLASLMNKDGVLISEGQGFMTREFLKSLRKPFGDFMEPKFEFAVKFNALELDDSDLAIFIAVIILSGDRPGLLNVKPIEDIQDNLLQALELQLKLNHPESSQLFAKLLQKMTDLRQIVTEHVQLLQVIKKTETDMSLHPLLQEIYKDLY
Chain of Cellular tumor antigen p53 (Homo sapiens) (P04637 whole entry, looked up): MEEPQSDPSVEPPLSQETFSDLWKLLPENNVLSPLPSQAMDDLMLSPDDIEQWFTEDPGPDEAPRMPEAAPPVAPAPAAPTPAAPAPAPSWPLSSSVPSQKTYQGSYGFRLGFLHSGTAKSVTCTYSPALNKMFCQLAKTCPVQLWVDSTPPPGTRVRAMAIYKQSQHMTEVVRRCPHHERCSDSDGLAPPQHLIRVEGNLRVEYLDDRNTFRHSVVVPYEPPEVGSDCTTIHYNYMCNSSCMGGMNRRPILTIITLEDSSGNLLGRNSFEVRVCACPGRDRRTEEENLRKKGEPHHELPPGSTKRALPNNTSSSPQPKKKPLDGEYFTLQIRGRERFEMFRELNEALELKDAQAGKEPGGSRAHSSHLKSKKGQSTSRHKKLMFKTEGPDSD

For the molecule `O=P(O)(Oc1ccccc1)Oc1ccccc1`, the molecule was classed as inactive in assay [1], in assay [2], in assay [3], in [4], in [5] and in assay [6]. The call in assay [7], in assay [8], in assay [9], in assay [10], in [11] and in [12] was inactive. For the same molecule, the outcome in assay [13], in assay [14] and in [15] was inactive.

Consider `CCC1CCC(=O)O1` (stereo not drawn), for which the molecule was classed as inactive in [1], in assay [3], in assay [4], in [5], in assay [6] and in assay [16]. Besides, the result in assay [7], in assay [8], in assay [17], in [10] and in assay [15] was inactive.

On to `Nc1ccc([N+](=O)[O-])cc1N`, for which the call in assay [5], in [6], in assay [16], in [7], in assay [8] and in assay [9] was inactive. Besides, the outcome in assay [10], in assay [12], in [13], in [18], in [19] and in assay [20] was inactive. In addition, in [14], the outcome was inactive. Besides, the AC50 in [15] is 50 µM (active).

With `O=c1[nH]c(Cl)c(Cl)cc1Cl`, the result in [2], in [4], in assay [5], in assay [7], in assay [10] and in assay [12] was inactive. The outcome in assay [13], in assay [18], in assay [19], in [20] and in [14] was inactive. Besides, the AC50 in [9] was 14.2 µM (active).

Take `O=[N+]([O-])O.O=[N+]([O-])O.[Cd]`: the molecule was classed as inactive in [1], in assay [6], in assay [16], in assay [7], in assay [9] and in [18]. For the same molecule, the results for the concentration at half-maximal activity (AC50) in assay [4], in assay [5] and in assay [11] were 1.38 µM (active), 11.1 µM (active) and 59.2 µM (active), respectively.

Take `ClC1=C(Cl)[C@]2(Cl)[C@@H]3[C@@H](Cl)[C@H](Cl)C[C@@H]3[C@@]1(Cl)C2(Cl)Cl`: the molecule was classed as inactive in assay [1], in [2], in assay [3], in assay [4], in assay [6] and in [7]. Also, the result in [8], in [9], in [10] and in assay [15] was inactive.

With `C=CC(=O)OCCO`, the molecule was classed as inactive in assay [1], in assay [2], in [6], in assay [16], in assay [8] and in assay [12]. The outcome in assay [13], in [19], in assay [20] and in assay [14] was inactive. Moreover, the results for the AC50 in [3] and in [15] were 59.1 µM (active) and 46.4 µM (active), respectively.

For the molecule `CC(C)(C)C(=O)CCl`, the molecule was called inactive in assay [1], in assay [3], in assay [4], in assay [5], in assay [6] and in [7]. The outcome in [8], in [10], in [11], in assay [12], in [13] and in [18] was inactive. Besides, the outcome in assay [19], in assay [20], in assay [14] and in [15] was inactive. Further, the AC50 in assay [9] was 25.7 µM (active).

For `CCN(CC)C(=S)S`, the molecule was called inactive in assay [1], in assay [4], in assay [16], in assay [7], in assay [8] and in assay [17]. The molecule was called inactive in assay [10]. Further, the AC50 in assay [9] is 51.5 µM (active).

For the molecule `NNc1ccccc1`, the outcome in assay [2], in [3], in assay [4], in assay [6], in assay [16] and in [7] was inactive. The result in [17], in assay [10] and in assay [15] was inactive. Also, the AC50 in assay [9] is 29.2 µM (active).
